PubChem BioAssay AID1159580 (chemical genetic matrix, 2015)
Hit rate of the full screen: of about 5,500 compounds, about 2,000 (36%) were called active. Not shown: some 18% with an inconclusive outcome. This is one part of the list. Unmarked numbers belong to inactive results. Cut-off read from the data, not from the text of the source: active = normalized growth mostly below about 0.91 (no sharp cut-off); inconclusive = no clear call, values can overlap the other calls; inactive = mostly above about 0.92.

Assay: chemical genetic growth profiling, strain panel (AID 1159580);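 note: tested at 20 µM; growth read once vehicle control cultures reached saturation at 30 °C; 1 = growth at the plate median or of vehicle wells; lower values mean less growth of the strain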
Conditions: S. cerevisiae deletion strains, growth OD

**Q.** With `O=C(Nc1cc(C(F)(F)F)cc(C(F)(F)F)c1)C(Cl)(Cl)Cl` as the compound, how does the normalized growth (locus YAR019C, strain CDC15, hits give low values) read?
**A.** 0.964

**Q.** What about the normalized growth (locus YBL105C, strain PKC1, hits give low values) of the same compound?
**A.** 0.958

**Q.** What about the normalized growth (locus YBR135W, strain CKS1, hits give low values) of the same compound?
**A.** 0.962

**Q.** What about the normalized growth (locus YBR136W, strain MEC1, hits give low values) of the same compound?
**A.** 0.965

**Q.** And the normalized growth (locus YBR160W, strain CDC28, hits give low values)?
**A.** 0.969

**Q.** And the normalized growth (locus YDL017W, strain CDC7, hits give low values)?
**A.** 0.959

**Q.** What about the normalized growth (locus YDL028C, strain MPS1, hits give low values) of the same compound?
**A.** 0.966

**Q.** What about the normalized growth (locus YDL101C, strain DUN1, hits give low values) of the same compound?
**A.** 0.97

**Q.** And the normalized growth (locus YDL108W, strain KIN28, hits give low values)?
**A.** 0.957

**Q.** What about the normalized growth (locus YDL132W, strain cdc53, hits give low values) of the same compound?
**A.** 0.955

**Q.** What about the normalized growth (locus YDL214C, strain PRR2, hits give low values) of the same compound?
**A.** 0.919

**Q.** What about the normalized growth (locus YDR052C, strain DBF4, hits give low values) of the same compound?
**A.** 0.964

**Q.** And the normalized growth (locus YDR054C, strain cdc34, hits give low values)?
**A.** 0.948

**Q.** And the normalized growth (locus YDR226W, strain ADK1, hits give low values)?
**A.** 0.959

**Q.** What about the normalized growth (locus YDR477W, strain SNF1, hits give low values) of the same compound?
**A.** 0.921

**Q.** What about the normalized growth (locus YER123W, strain YCK3, hits give low values) of the same compound?
**A.** 0.878

**Q.** What about the normalized growth (locus YER133W, strain GLC7, hits give low values) of the same compound?
**A.** 0.918

**Q.** And the normalized growth (locus YFL009W, strain cdc4, hits give low values)?
**A.** 0.951

**Q.** And the normalized growth (locus YFL029C, strain CAK1, hits give low values)?
**A.** 0.962

**Q.** What about the normalized growth (locus YFR003C, strain YPI1, hits give low values) of the same compound?
**A.** 0.955

**Q.** What about the normalized growth (locus YFR019W, strain FAB1, hits give low values) of the same compound?
**A.** 0.957

**Q.** What about the normalized growth (locus YFR028C, strain CDC14, hits give low values) of the same compound?
**A.** 0.962

**Q.** What about the normalized growth (locus YGR040W, strain KSS1, hits give low values) of the same compound?
**A.** 0.929

**Q.** What about the normalized growth (locus YGR052W, strain FMP48, hits give low values) of the same compound?
**A.** 0.911

**Q.** And the normalized growth (locus YGR092W, strain DBF2, hits give low values)?
**A.** 0.879

**Q.** What about the normalized growth (locus YHR030C, strain SLT2, hits give low values) of the same compound?
**A.** 0.829 (active)

**Q.** And the normalized growth (locus YHR079C, strain IRE1, hits give low values)?
**A.** 0.843

**Q.** What about the normalized growth (locus YHR082C, strain KSP1, hits give low values) of the same compound?
**A.** 0.932

**Q.** What about the normalized growth (locus YHR205W, strain SCH9, hits give low values) of the same compound?
**A.** 0.815

**Q.** What about the normalized growth (locus YIL147C, strain SLN1, hits give low values) of the same compound?
**A.** 0.96

**Q.** And the normalized growth (locus YJL095W, strain BCK1, hits give low values)?
**A.** 0.828

**Q.** And the normalized growth (locus YJL128C, strain PBS2, hits give low values)?
**A.** 0.883

**Q.** What about the normalized growth (locus YJL157C, strain FAR1, hits give low values) of the same compound?
**A.** 0.932

**Q.** What about the normalized growth (locus YJR016C, strain ILV3, hits give low values) of the same compound?
**A.** 0.956

**Q.** What about the normalized growth (locus YJR066W, strain TOR1 (second series), hits give low values) of the same compound?
**A.** 0.947

**Q.** And the normalized growth (locus YJR066W, strain TOR1, hits give low values)?
**A.** 0.955

**Q.** What about the normalized growth (locus YKL048C, strain ELM1, hits give low values) of the same compound?
**A.** 0.931

**Q.** And the normalized growth (locus YKL067W, strain YNK1, hits give low values)?
**A.** 0.932

**Q.** What about the normalized growth (locus YKL101W, strain HSL1, hits give low values) of the same compound?
**A.** 0.918

**Q.** What about the normalized growth (locus YKL193C, strain SDS22, hits give low values) of the same compound?
**A.** 0.95

**Q.** And the normalized growth (locus YKL203C, strain TOR2, hits give low values)?
**A.** 0.969

**Q.** And the normalized growth (locus YLR113W, strain HOG1, hits give low values)?
**A.** 0.853 (active)

**Q.** And the normalized growth (locus YLR133W, strain CKI1, hits give low values)?
**A.** 0.934

**Q.** What about the normalized growth (locus YLR403W, strain SFP1, hits give low values) of the same compound?
**A.** 0.916

**Q.** What about the normalized growth (locus YML070W, strain DAK1, hits give low values) of the same compound?
**A.** 0.891

**Q.** And the normalized growth (locus YMR001C, strain CDC5, hits give low values)?
**A.** 0.963

**Q.** What about the normalized growth (locus YMR205C, strain PFK2 (second series), hits give low values) of the same compound?
**A.** 0.926

**Q.** What about the normalized growth (locus YMR277W, strain FCP1, hits give low values) of the same compound?
**A.** 0.956

**Q.** And the normalized growth (locus YNL006W, strain LST8, hits give low values)?
**A.** 0.974

**Q.** What about the normalized growth (locus YNL020C, strain ARK1, hits give low values) of the same compound?
**A.** 0.92

**Q.** What about the normalized growth (locus YNL161W, strain CBK1, hits give low values) of the same compound?
**A.** 0.957

**Q.** And the normalized growth (locus YNL183C, strain NPR1, hits give low values)?
**A.** 0.913

**Q.** And the normalized growth (locus YNL207W, strain RIO2, hits give low values)?
**A.** 0.955

**Q.** And the normalized growth (locus YNL222W, strain SSU72, hits give low values)?
**A.** 0.967

**Q.** And the normalized growth (locus YNL307C, strain MCK1 (second series), hits give low values)?
**A.** 0.869

**Q.** And the normalized growth (locus YOL078W, strain AVO1, hits give low values)?
**A.** 0.961

**Q.** What about the normalized growth (locus YOL136C, strain PFK27, hits give low values) of the same compound?
**A.** 0.89

**Q.** And the normalized growth (locus YOR061W, strain CKA2, hits give low values)?
**A.** 0.96

**Q.** What about the normalized growth (locus YOR119C, strain RIO1, hits give low values) of the same compound?
**A.** 1

**Q.** What about the normalized growth (locus YOR231W, strain MKK1, hits give low values) of the same compound?
**A.** 0.896

**Q.** And the normalized growth (locus YOR329C, strain SCD5, hits give low values)?
**A.** 0.959

**Q.** What about the normalized growth (locus YPL031C, strain PHO85, hits give low values) of the same compound?
**A.** 0.904

**Q.** And the normalized growth (locus YPL153C, strain RAD53, hits give low values)?
**A.** 0.889

**Q.** What about the normalized growth (locus YPL204W, strain HRR25, hits give low values) of the same compound?
**A.** 0.879

**Q.** And the normalized growth (locus YPL209C, strain IPL1, hits give low values)?
**A.** 0.964

**Q.** And the normalized growth (locus YPL256C, strain CLN2, hits give low values)?
**A.** 0.77 (active)

**Q.** What about the normalized growth (locus YPR025C, strain CCL1, hits give low values) of the same compound?
**A.** 0.969

**Q.** What about the normalized growth (locus YPR106W, strain ISR1, hits give low values) of the same compound?
**A.** 0.958

**Q.** And the normalized growth (locus YPR111W, strain DBF20, hits give low values)?
**A.** 0.941

**Q.** What about the normalized growth (strain NNK1, hits give low values) of the same compound?
**A.** 0.96

**Q.** And the normalized growth (strain TSCII, hits give low values)?
**A.** 0.957
